Holding throughout (type): functional
Assay [1] addresses Solute carrier family 2, facilitated glucose transporter member 1 (Homo sapiens) (UniProt P11166). As to the kind of experiment: ST_JUDE_LEISH: Cytotoxicity at 2uM final concentration against transgenic Leishmania Mexicana promastigotes LmGLUT1 that are glucose transport deficient and complemented with the human glucose transporter GLUT1. Activity is measured by DNA content using SYBR green in vitro.

In assay [2] the target is Hexose transporter 1 (Plasmodium falciparum) (UniProt O97467). As to the kind of experiment: ST_JUDE_LEISH: Cytotoxicity at 2uM final concentration against transgenic Leishmania Mexicana promastigotes LmPfHT that are glucose transport deficient and complemented with the Plasmodium falciparum hexose transporter. Activity is measured by DNA content using SYBR green in vitro.

In assay [3] the target is Glucose transporter (Leishmania mexicana) (UniProt O61059). As to the kind of experiment: ST_JUDE_LEISH: Cytotoxicity at 2uM final concentration against transgenic Leishmania Mexicana promastigotes LmGT2 that are glucose transport deficient and complemented with the L. Mexicana glucose transporter 2. Activity is measured by DNA content using SYBR green in vitro.

The structures appear in SMILES notation.

Sequence of Solute carrier family 2, facilitated glucose transporter member 1 (Homo sapiens) (P11166 whole entry): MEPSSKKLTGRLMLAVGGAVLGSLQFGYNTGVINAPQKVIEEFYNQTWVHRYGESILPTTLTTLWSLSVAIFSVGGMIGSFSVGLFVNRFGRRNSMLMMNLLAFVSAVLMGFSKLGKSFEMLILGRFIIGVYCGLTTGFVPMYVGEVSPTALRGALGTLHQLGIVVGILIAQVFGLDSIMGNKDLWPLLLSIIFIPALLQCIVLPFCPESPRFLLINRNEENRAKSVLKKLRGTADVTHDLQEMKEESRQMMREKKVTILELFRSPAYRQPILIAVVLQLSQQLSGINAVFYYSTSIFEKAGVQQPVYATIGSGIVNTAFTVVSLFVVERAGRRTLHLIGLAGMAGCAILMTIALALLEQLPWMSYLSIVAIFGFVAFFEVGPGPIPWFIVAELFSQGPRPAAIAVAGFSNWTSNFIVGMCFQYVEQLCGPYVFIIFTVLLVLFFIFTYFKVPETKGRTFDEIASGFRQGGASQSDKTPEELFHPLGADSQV

As a reminder, the inhibition is the relative decrease from the control value, in per cent. Turning to `Cc1cc(N2CCC(C)CC2)nc2cc(O)ccc12`, the inhibition in assay [1] was determined as 1%; in assay [2], 0.44%; in assay [3], 0.89%.

`CN1CCN(Cc2ccc(-c3ccc4c(Nc5ccc(Oc6ccccc6)cc5)ccnc4c3)o2)CC1`: the inhibition in assay [1] was -0.9%; in assay [2], -0.3%; in assay [3], 0.49%.

As for `O=C(Nc1cccc(-c2ccc(CN3CCC(O)CC3)cc2)c1)c1ccc(Cl)cc1`, the inhibition in assay [1] was determined as 2.51%; in assay [2] it was 3.64%; in assay [3], 1.52%.

As to `NS(=O)(=O)c1cccc(N/C=C2\C(=O)Nc3ccc(S(=O)(=O)Cc4c(Cl)cccc4Cl)cc32)c1`, the inhibition came to 4.04% in assay [1], 0.57% in assay [2] and 3.06% in assay [3].

Take `O=C(c1csc(-c2cccnc2)n1)N1CCc2cc3nccc(N4CCN5CCC[C@H]5C4)c3cc21`: the inhibition in assay [1] was 15%; in assay [2] it was 8.81%; in assay [3], 5.59%.

With `Cc1ccc(Nc2nc(N/N=C/c3cccc([N+](=O)[O-])c3)nc(Nc3ccccc3)n2)c(C)c1`, the inhibition in assay [1] is 2.34%; in assay [2] it was 1.33%; in assay [3], -0.87%.

On to `Cn1nc(C(F)(F)F)c(-c2ccc(Br)cc2)c1NC(=O)Nc1ccc(F)cc1F`, for which the inhibition was 1.12% in assay [1], 1.19% in assay [2] and 1.25% in assay [3].

`COc1ccc2nccc([C@@H](O)CN3CCC(NS(=O)(=O)c4cc(Br)c(Br)s4)CC3)c2c1`: the inhibition worked out at 3.72% in assay [1], 2.36% in assay [2] and 1.8% in assay [3].

In the case of `COc1cccc2sc(Nc3nc(-c4ccccn4)cs3)nc12`, the values for the inhibition in assay [1], in assay [2] and in assay [3] were 0.13%, 1.96% and 2.52%, respectively.

On to `CN1CCN(CCCN(Cc2cccc(-c3ccc(CNC4CCCC4)cc3)c2)C(=O)/C=C/c2ccccc2)CC1`, for which the inhibition in assay [1] worked out at 6.1%; in assay [2], 7.29%; in assay [3] it was 4.93%.

On to `CCCc1cc(C(C)=O)ccc1OCCCON1C(=N)N=C(N)NC1(C)C`, for which the inhibition in assay [1] worked out at 22.1%; in assay [2], 29.3%; in assay [3], 20.5%.

Turning to `CC(C)c1sc(N2CCN(C)CC2)nc1C(=O)NCCc1ccc(Br)cc1`, the values for the inhibition in assay [1], in assay [2] and in assay [3] were 3.06%, 1.28% and 2.14%, respectively.

For `CN(C)CCN(C)Cc1ccc(-c2ccc(NC(=O)c3cccc(Cl)c3)cc2)cc1`, the inhibition in assay [1] worked out at 7.23%; in assay [2], 6.44%; in assay [3], 6.55%.

For the compound `COc1ccc2nccc([C@@H](O)CN3CCC(NC(=O)/C=C/c4cccc(-c5ccccc5)c4)CC3)c2c1`, the figures for the inhibition in assay [1], in assay [2] and in assay [3] were 7.76%, 6.73% and 0.36%, respectively.

On to `Cc1ccc(O)cc1Nc1ccnc2cc(-c3cccc(CNCCS(C)(=O)=O)c3)ccc12`, for which the inhibition was 1.09% in assay [1], 0.12% in assay [2] and -3.77% in assay [3].

On to `Cc1cccc(-c2nc(Nc3ccncc3)c3ccc([N+](=O)[O-])cc3n2)n1`, for which the inhibition in assay [1] worked out at 5.77%; in assay [2], 7.55%; in assay [3], 3.86%.

Take `COc1ccc(-c2csc3ncnc(Cl)c23)cc1`: the inhibition in assay [1] came to 5.44%; in assay [2], 5.72%; in assay [3], 4.99%.

As to `O=C(NCCN1CCN(S(=O)(=O)c2ccc(OC3CCNCC3)c(Br)c2)CC1)c1ccc(Cl)c(Cl)c1`, the results for the inhibition in assay [1], in assay [2] and in assay [3] were 3.33%, 3.46% and 4.49%, respectively.

`CCOC(=O)c1cc(C(=O)OC)c2ccccn12`: the results for the inhibition in assay [1], in assay [2] and in assay [3] were 2.17%, 0.87% and 1.34%, respectively.

Turning to `CC1(C)N=C(N)N=C(N)C1c1ccc(Cl)c(Cl)c1` (stereo not drawn), the inhibition came out at 0.69% in assay [1], 2.94% in assay [2] and 1.36% in assay [3].

Consider `Cc1cc(N/N=C/c2ccccc2[N+](=O)[O-])c2cccc(C)c2n1`, for which the inhibition turned out to be 11.2% in assay [1], 13.9% in assay [2] and 7.94% in assay [3].

On to `CC(C)c1ccc2[nH]c(C(=O)NC3CCC(N4CCCc5ccc(C#N)cc5C4)CC3)cc2c1` (stereo not drawn), for which the figures for the inhibition in assay [1], in assay [2] and in assay [3] were 3.48%, 0.9% and 1.58%, respectively.

`O=[N+]([O-])c1cccc(Nc2nccc(-c3cnn4ncccc34)n2)c1`: the inhibition in assay [1] amounted to 83%; in assay [2] it was 85.4%; in assay [3], 79.9%.

For the compound `CCN(CC)CCNc1nc(C=Cc2ccc(Cl)cc2)nc2cc3ccccc3cc12`, the inhibition in assay [1] was -0.78%; in assay [2], -0.58%; in assay [3], -1.66%.

Turning to `CCOC(=O)c1ccc(NC(=O)c2ccccc2C(=O)O)cc1`, the inhibition is 0.53% in assay [1], 1.23% in assay [2] and -0.02% in assay [3].

Turning to `Cc1cc(N[C@@H](Cc2ccccc2)C(=O)Nc2ccccc2)nc(NCCc2ccccc2)n1`, the inhibition is 3.8% in assay [1], 5.68% in assay [2] and 0.11% in assay [3].

In the case of `CC(C)(C)c1ccc(/C=C/C(=O)NCCCCCN2CCC(c3c[nH]c4ccccc34)CC2)cc1`, the inhibition in assay [1] was 4.78%; in assay [2], 4.13%; in assay [3], -1.25%.

As for `Cc1cc(Nc2cc(Cl)cc(Cl)c2)nc(N)n1`, the inhibition in assay [1] worked out at 9.89%; in assay [2] it was 10.2%; in assay [3] it was 6.94%.

For `Cc1cc(-c2ccc3c(c2)CCN(CCC2CCC(NC(=O)/C=C/c4ccc(F)cc4)CC2)CC3)on1` (stereo not drawn), the inhibition in assay [1] was found to be 4.44%; in assay [2], 2.66%; in assay [3] it was 4.41%.

Consider `O=C(Nc1ccc(N2CCCCC2)c(Cl)c1)c1ccc(Br)o1`, for which the inhibition came out at 1.4% in assay [1], 2.17% in assay [2] and 2.35% in assay [3].

Regarding `FC(F)(F)c1ccc2[nH]c(-c3cccc(-c4ccc(CNCC5CCCO5)cc4)c3)nc2c1` (stereo not drawn), the inhibition stood at 11.3% in assay [1], 8.39% in assay [2] and 6.46% in assay [3].

In the case of `Cc1cc(N[C@@H](CC(C)C)C(=O)NCc2cccs2)nc(NCCc2cccs2)n1`, the inhibition in assay [1] amounted to 7.52%; in assay [2] it was 5.28%; in assay [3], 3.84%.

Regarding `O=C(NC1CC1)c1ccc(Cn2c(SCc3cccc([N+](=O)[O-])c3)nc3ccccc3c2=O)cc1`, the values for the inhibition in assay [1], in assay [2] and in assay [3] were 1.19%, 0.54% and 0.2%, respectively.

As to `CC1(C)N=C(N)N=C(N)N1OCc1cccc2c1ccc1ccccc12`, the inhibition was 0.96% in assay [1], 2.76% in assay [2] and 0.32% in assay [3].

`O=C(NCc1cccc(OC(F)(F)F)c1)c1cnc2c(c1)nc(-c1c[nH]c(-c3ccccc3)n1)n2CCc1c[nH]cn1`: the figures for the inhibition in assay [1], in assay [2] and in assay [3] were 2.3%, 2.34% and -2.01%, respectively.

For `CCCC(CCC)n1ccc2c3c(N)nc(N)nc3ccc21`, the inhibition in assay [1] amounted to 59.8%; in assay [2], 70.1%; in assay [3] it was 44.5%.

(Values after ChEMBL document CHEMBL3433997, “St. Jude Leishmania screening dataset” (2016).)
